Records with an inconclusive call do not appear. Where a call stands in place of a potency, no number is given. Calls of active or inactive are those of the source. Calls follow the shape of the dose curve; as a rule, active = well fitted inhibition curve with a large enough effect; inconclusive = small, poorly fitted or top-dose-only effect; inactive = flat fitted curve, though single readings scatter.
Target: Aldehyde dehydrogenase, mitochondrial (Homo sapiens) (UniProt P05091)
Experiment: qHTS for Inhibitors of the Aldehyde Dehydrogenase Family (ALDH2) Primary screen (AID 2061308); also: nearly all actives have a fitted effect of over 55% in size
Conditions: ALDH2 enzyme inhibition qHTS, 1536-well; series mostly up to 56 µM

Structure (SMILES)	Potency
C[C@@H](CN1CCC(n2c(=O)[nH]c3cc(Br)ccc32)CC1)NC(=O)[C@@H]1C[C@H]1c1ccccc1	inactive
Cc1ccccc1C(C(=O)NC1CCCCC1)N(C(=O)Cn1ccnc1C)c1cccc(F)c1 (configuration not stated)	inactive
C[C@]12CC[C@H](O)C[C@H]1CC[C@@H]1[C@@H]2[C@H](O)C[C@]2(C)[C@@H](c3ccc(=O)oc3)CC[C@]12O	inactive
CC(C)[C@H]1OC(=O)[C@H](Cc2ccccc2)N(C)C(=O)[C@@H](C(C)C)OC(=O)[C@H](Cc2ccccc2)N(C)C(=O)[C@@H](C(C)C)OC(=O)[C@H](Cc2ccccc2)N(C)C1=O	inactive
CCOc1ccc(CCNC(=O)c2cc3sccc3n2Cc2ccc(F)cc2F)cc1OCC	inactive
CC(=O)OC[C@]12C[C@H](OC(=O)CC(C)C)C(C)=C[C@H]1O[C@@H]1[C@H](O)[C@@H](O)[C@@]2(C)[C@]12CO2	inactive
CCOc1ccc(CCNC(=O)c2ccc(C(=O)c3ccccc3)cc2)cc1OCC	inactive
C[C@H]1C/C=C/[C@H]2[C@@H]3O[C@]3(C)[C@@H](C)[C@H]3[C@H](Cc4ccccc4)NC(=O)[C@]32OC(=O)O/C=C/[C@@](C)(O)C1=O	inactive
CCCCCOc1cc2c(cc1-c1cc(/C=C/C(=O)O)ccc1O)C(C)(C)CCC2(C)C	inactive
CCN1C[C@]2(COC)[C@H](O)C[C@H](OC)[C@]34[C@@H]5C[C@]6(O)[C@H](OC(=O)c7ccccc7)[C@@H]5[C@@](O)([C@H]([C@H](OC)[C@H]23)[C@@H]14)[C@@H](O)[C@@H]6OC	inactive
C/C=C(\C)C(=O)OC1C2C3(C)CCC(OC4CC(OC)C(OC5OC(C)C(O)C(OC)C5O)C(C)O4)CC3CCC23OC32CCC(C(C)=O)C2(C)C1OC(=O)/C(C)=C/C (configuration not stated)	inactive
Cc1cccc2nc(NC3=NC(c4[nH]ncc4Cl)C4=C(CCCC4=O)N3)oc12 (configuration not stated)	inactive
S=P(c1ccccc1)(c1ccccc1)c1c[nH]c2ccccc12	inactive
CC[C@H]1C2CC3[C@@H]4N(C)c5ccccc5[C@]45C[C@@H]([C@H]2[C@H]5O)N3[C@@H]1O	inactive
CCOc1ccc(CCNC(=O)c2ccccc2)cc1OCC	inactive
COC(=O)C12C(=O)C(C)(O)C(=O)C1(C)C(C)=CC1C34CCC(OC3=O)C(C)(C)C4CCC12C (configuration not stated)	inactive

Structure (SMILES)	Potency
O=S(=O)(Nc1ccccc1)c1ccc(NCc2ccc(Br)cc2O)cc1	inactive
C=C1[C@@H](O)[C@]2(O)OC[C@]34C2[C@]2(C)C(C[C@H]3OC(=O)[C@H](O)[C@@]14O)C(C)=CC(=O)[C@H]2O (some centres not stated)	inactive
CO[C@@H]1[C@H](O)[C@@H](O[C@@H]2C[C@H]3CC[C@@H]4C(CC[C@]5(C)[C@@H](C6=CC(=O)OC6)CC[C@]45O)[C@@]3(C)[C@H](O)C2)O[C@H](C)[C@@H]1O[C@@H]1O[C@H](CO)[C@@H](O)[C@H](O)[C@H]1O (some centres not stated)	inactive
N#Cc1ccc(NC(=O)Nc2nnc(-c3ccncc3)s2)cc1Cl	inactive
OC(CNc1ccccc1)Cn1c2ccc(Br)cc2c2cc(Br)ccc21 (configuration not stated)	inactive
CN1CCc2cc3c(cc2[C@H]1[C@@H]1OC(=O)c2c1ccc1c2OCO1)OCO3	inactive
CC(C)C(=O)O[C@H]1[C@@H]2[C@H](C)C(=O)O[C@@H]2C[C@@H](C)[C@@H]2C=CC(=O)[C@]21C	inactive
CCOc1ccc(CCNC(=O)c2ccc(Oc3ccccc3)cc2)cc1OCC	inactive
CC(=O)OC1CC(O)C2(C)C(CC(OC(C)=O)C3(C)C2CCC2(C)C(c4ccoc4)C(=O)C4OC423)C1(C)C (configuration not stated)	inactive
CC(C)CCn1c(CN2CCN(C(=O)C3CC3)CC2)nc2c1c(=O)n(C)c(=O)n2C	inactive
CO[C@H]1[C@@H](O)[C@@H](C)O[C@@H](O[C@@H]2C=C3C(OC(C)=O)CC4(O)C(CC[C@]5(C)[C@@H](C6=CC(=O)OC6)CC[C@]45O)[C@@]3(C)CC2)[C@@H]1O (some centres not stated)	inactive
CCC(C)(O)C1(C(=O)O)COC(=O)C1 (configuration not stated)	inactive
COC(=O)CC1CC2(C(=O)c3c(O)cccc3C2(O)C(=O)OC)C(C)O1 (configuration not stated)	inactive
COC1CC(O[C@H]2CC[C@@]3(C)C(CCC4C3CC[C@]3(C)[C@@H](C5=CC(=O)OC5)CC[C@]43O)C2)OC(C)C1O (some centres not stated)	inactive
COc1cccc(CNc2ccc(C(=O)Nc3nccs3)cc2)c1O	inactive
CO[C@@H]1C[C@H](O[C@H]2CC[C@@]3(C)C(CCC4C3CC[C@]3(C)[C@@H](C5=CC(=O)OC5)[C@@H](OC(C)=O)CC43O)C2)O[C@H](C)[C@@H]1O[C@H]1O[C@H](CO[C@@H]2O[C@H](CO)[C@@H](O)[C@H](O)[C@H]2O)[C@@H](O)[C@H](O)[C@H]1O (some centres not stated)	inactive
